Screening results (PubChem BioAssay)
Shown are actives, neighbours in structure and some others; about 8.1% of the full set was active somewhere.
MITF inhib: MITF inhibition; inhibition, % (no concentration beside the values); AID 2240; TRPM1 promoter luciferase, luminescence, 24 h; 0.28% of 37,000 active; in the data active means inhibition above about 85%;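 further: human melanocyte line stably carrying TRPM1 promoter luciferase reporter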
Shh pathway inh: blocks Sonic Hedgehog signaling; Shh-LIGHT2 Gli-luciferase reporter, 30 h; inhibition, % (concentration not given with the values); 2.1% of 22,000 active; AID 2313;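 active means mean inhibition across valid replicates above about 65%, limit read from the data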;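 further: pathway switched on by Shh-conditioned medium diluted 1 in 25 in low serum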
NOMO-1 viab: STK33 inhibitor candidate reducing NOMO-1 cell viability | NOMO-1 AML viability, CellTiter-Glo luminescence, 72 h | inhibition, % (test concentration not listed) | 7.5% of 37,000 active | AID 2330; in the data active means inhibition above about 80%
Numbers without * were called inactive; · = no result shown.

SMILES	MITF inhib	Shh pathway inh	NOMO-1 viab
C[C@@H]1CN([C@@H](C)CO)C(=O)c2cc(NC(=O)Cc3ccccc3)ccc2O[C@@H]1CN(C)C(=O)Nc1ccc2c(c1)OCO2	-7.9	-15.1	5.7
CCOc1ccc(C2C3=C(CCCC3=O)NC3=C2C(=O)CCC3)cc1	7.2	-4.2	5.1
O=C(CSc1nc2ccccc2s1)Nc1cccc(Cl)c1Cl	29.0	·	17.3
C[C@@H]1CCCCO[C@@H](CN(C)CC2CCCCC2)[C@@H](C)CN([C@H](C)CO)C(=O)c2cc(NC(=O)Nc3ccccc3)ccc2O1	18.8	19.6	122.5*
C[C@@H]1CN([C@@H](C)CO)C(=O)c2cc(NS(=O)(=O)c3ccccc3)ccc2O[C@H]1CN(C)Cc1ccc(C(=O)Nc2ccccc2N)cc1	16.2	·	37.8
C[C@@H]1CN([C@H](C)CO)C(=O)Cc2cc(NC(=O)Cc3cn(C)c4ccccc34)ccc2O[C@@H]1CN(C)Cc1ccccc1	24.5	23.2	107.3*
c1ccc(-c2cnc3nonc3n2)cc1	79.8	82.4*	114.5*
CC12CC3(C)CC(C)(C1)CC(C(=O)NC(=S)NC(C)(C)C)(C2)C3	-2.1	-8.0	35.0
COc1cc(-n2nnnc2SCC(=O)Nc2cccc(Cl)c2Cl)c(OC)cc1Cl	42.5	·	46.2
COc1cc2c(cc1NC(=O)COC(C)=O)oc1ccccc12	-23.1	·	3.7
COC(=O)c1cc(OC)c(OC)cc1NC(=O)COc1ccc(OC)cc1	-8.7	·	2.3
C[C@H]1CN([C@@H](C)CO)C(=O)Cc2cc(NC(=O)Cc3cn(C)c4ccccc34)ccc2O[C@H]1CN(C)Cc1ccc(C(F)(F)F)cc1	28.3	6.9	83.5*
C[C@H]1CN([C@@H](C)CO)C(=O)Cc2cc(NS(=O)(=O)c3ccc(F)cc3)ccc2O[C@H]1CN(C)Cc1ccc(-c2ccccc2)cc1	0.0	-5.1	107.6*
CCc1ccc(C2C(C#N)=C(C)NC3=C2C(=O)CC(C)(C)C3)cc1 (centres undefined)	33.0	·	86.1*
C[C@@H]1CCCCO[C@@H](CN(C)Cc2ccccc2)[C@@H](C)CN([C@H](C)CO)C(=O)c2cc(NC(=O)Cc3ccccc3)ccc2O1	-3.0	4.5	5.3
C[C@H]1CN([C@@H](C)CO)C(=O)Cc2cc(N(C)C)ccc2O[C@H]1CN(C)S(=O)(=O)c1ccc(Cl)cc1	24.4	-17.1	115.3*
C[C@@H]1CN([C@H](C)CO)C(=O)Cc2cc(NC(=O)CCN3CCOCC3)ccc2O[C@@H]1CN(C)Cc1ccc(C(=O)Nc2ccccc2N)cc1	-0.2	·	37.8
Cc1ccccc1OCC(=O)Nc1cccc(NC(=O)c2ccc(C(C)(C)C)cc2)c1	2.8	·	33.4
C[C@@H]1CN([C@@H](C)CO)C(=O)c2cc(NC(=O)Cn3cnnn3)ccc2O[C@@H]1CN(C)C(=O)Nc1ccccc1	-2.3	-25.3	2.8
NS(=O)(=O)c1ccc(NC(=O)CSc2nnc(-c3ccccc3Cl)n2-c2ccccc2)cc1	1.5	·	16.5
C/C=C(/C)C(=O)OC(C)(C)C1Cc2cc3ccc(=O)oc3cc2O1 (centres undefined)	1.9	2.9	-1.0
Cc1cccc(OCC(O)Cn2cnc3ccccc32)c1C (centres undefined)	55.3	·	47.7
COC(=O)c1ccccc1NC(=O)Cn1cnc2sc(C)c(C)c2c1=O	4.2	·	5.6
COc1ccc(S(=O)(=O)Nc2ccc3c(c2)CC(=O)N([C@@H](C)CO)C[C@@H](C)[C@@H](CN(C)CC2CCCCC2)O3)cc1	-2.1	20.0	100.6*
COc1ccccc1NC(=O)c1cnc(Nc2nc3ccccc3s2)nc1C	-37.4	·	11.5
SMILES	MITF inhib	Shh pathway inh	NOMO-1 viab
O=C(Nc1cc2c(ccc3ccccc32)oc1=O)c1ccccc1	26.5	-20.2	14.8
C[C@@H]1CN([C@@H](C)CO)C(=O)c2cc(NS(=O)(=O)c3cn(C)cn3)ccc2O[C@H]1CN(C)S(=O)(=O)c1cccs1	-11.3	·	0.3
CCn1c(SCC(=O)Nc2cc3oc4ccccc4c3cc2OC)nnc1-c1cccnc1	23.6	·	28.5
C[C@@H]1CN([C@@H](C)CO)C(=O)c2cc(NC(=O)CCCN(C)C)ccc2O[C@H]1CN(C)Cc1ccc2c(c1)OCO2	9.8	-44.8	0.1
C[C@@H]1CN([C@H](C)CO)C(=O)c2cc(NC(=O)Nc3ccc(C(F)(F)F)cc3)ccc2O[C@H]1CN(C)Cc1ccc(C(F)(F)F)cc1	15.2	3.6	114.4*
CCc1ccc(C(=O)Oc2ccc(C#N)cc2)cc1	-5.0	·	69.3
CC(C)NC(=O)Nc1cccc2c1O[C@@H](CN(C)Cc1ccc(-c3ccccc3)cc1)[C@@H](C)CN([C@@H](C)CO)C2=O	9.5	-4.1	19.7
COC(=O)C1=CN(C23CC4CC(CC(C4)C2)C3)C=C(C(=O)OC)C1c1cccc(OC)c1	7.6	-3.9	109.1*
C[C@@H]1CN([C@@H](C)CO)C(=O)c2cccc(NC(=O)Nc3ccc(C(F)(F)F)cc3)c2O[C@H]1CN(C)C(=O)Nc1ccc2c(c1)OCO2	34.2	-67.2	89.5*
C[C@H]1CN([C@@H](C)CO)C(=O)c2cccc(NC(=O)Nc3ccc(F)cc3)c2O[C@H]1CN(C)C(=O)Nc1ccc2c(c1)OCO2	1.8	-9.7	8.8
C[C@H](CO)N1C[C@H](C)[C@H](CN(C)C(=O)NC2CCCCC2)Oc2c(NS(=O)(=O)c3ccc(Cl)cc3)cccc2C1=O	14.5	99.9*	87.7*
COc1ccc(S(=O)(=O)Nc2ccc3c(c2)CC(=O)N([C@@H](C)CO)C[C@H](C)[C@@H](CN(C)CC2CC2)O3)cc1	0.4	11.1	-4.4
C/C=C/C#CC#C[C@@H](O[C@@H]1O[C@H](CO)[C@@H](O)[C@H](O)[C@H]1O)[C@H](O)/C=C/CCCO	5.6	-40.9	-2.7
Cc1cc(C)n(CC(O)COc2ccc(C(=O)c3ccc(Cl)cc3)cc2)n1 (centres undefined)	14.1	·	11.5
COc1ccc(NC(=O)Nc2ccc3c(c2)CC(=O)N([C@@H](C)CO)C[C@@H](C)[C@@H](CN(C)S(=O)(=O)c2ccc(F)cc2)O3)cc1	-7.1	-33.7	10.0
COc1ccc(S(=O)(=O)N(CC(=O)O)c2ccc(Cl)cc2)cc1	1.8	·	-9.3
COc1ccc(NC(=O)N(C)C[C@@H]2Oc3ccc(NC(=O)NC4CCCCC4)cc3C(=O)N([C@@H](C)CO)C[C@H]2C)cc1	5.4	-21.9	11.2
Cc1noc(C)c1S(=O)(=O)Nc1cccc2c1O[C@@H](CN(C)S(=O)(=O)c1ccc(Cl)cc1)[C@@H](C)CN([C@@H](C)CO)C2=O	4.5	106.5*	28.9
CCc1ccc(NC(=O)CSc2ncnc3sc4c(c23)CCC(C)C4)cc1 (centres undefined)	-5.2	·	46.0
CCN1C(=O)c2cccc3c(S(=O)(=O)Nc4ccccc4)ccc1c23	24.2	·	104.8*
COc1ccc(NC(=O)Nc2ccc3c(c2)C(=O)N([C@@H](C)CO)C[C@@H](C)[C@H](CN(C)C(=O)Nc2ccc(OC)cc2)O3)cc1	-1.6	19.6	9.9
CN1C(C(=O)c2ccccc2)C(=O)c2ccccc2S1(=O)=O (centres undefined)	19.3	-10.6	63.8
COc1ccc(NC(=O)c2cc(S(=O)(=O)Nc3ccc(OC)cc3)c(Cl)cc2Cl)cc1	-13.3	·	0.2
CC(C)NC(=O)Nc1cccc2c1O[C@@H](CN(C)Cc1ccc(C(F)(F)F)cc1)[C@@H](C)CN([C@H](C)CO)C2=O	12.8	-37.1	9.4
COc1ccc(S(=O)(=O)N(C)C[C@@H]2Oc3ccc(NC(=O)Cc4ccccc4)cc3C(=O)N([C@H](C)CO)C[C@@H]2C)cc1	4.0	-1.6	13.5
C[C@H](CO)N1C[C@H](C)[C@H](CN(C)Cc2ccc(C(=O)Nc3ccccc3N)cc2)Oc2ccc(NS(=O)(=O)c3ccc(Cl)cc3)cc2CC1=O	43.3	·	141.5*
